From PubChem
HT1080 IDH1KD tx: toxicity to HT-1080 IDH1 knockdown cells (counter line); HT-1080 IDH1 knockdown viability, ATP luminescence, 48 h; Potency, µM (titrated, usually from 46.1 µM), inactives show at the top dose activity, negative = toxicity, actives largely listed as cytotoxic; 360,000 compounds, 2% hits;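 further: potency means the concentration at half of the fitted maximal effect; 0% = DMSO wells and -100% = cell-free medium wells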
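Knockdown cells (IDH1KD HT-1080) received compounds 2 h after plating at 750 cells/well and were kept 48 h at 37 °C in 5% FBS RPMI. A CellTiter-Glo luminescence read gave % activity for curve fitting.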
KB-3-1 cytotox: KB-3-1 parental cell cytotoxicity; Potency, µM (doses to about 46.1 µM), hits mostly cytotoxic; 400,000 compounds, 1.4% hits; KB-3-1 viability, CellTiter-Glo ATP luminescence, 72 h; further: potency means the concentration at half of the fitted maximal effect; nearly all actives have a fitted effect of over 60% in size
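72 h, 37 °C compound treatment of KB-3-1 parental cells; CellTiter-Glo added, 10 min, luminescence read. Data corrected against DMSO-only plates and normalized before curve fitting.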
HT1080NT lethal: kills 2HG-producing HT-1080-NT fibrosarcoma cells. AID 686970. Potency, µM (doses to about 46.1 µM), for inactives: at the top dose activity, negative = less viability, hits mostly cytotoxic. HT-1080-NT fibrosarcoma viability, CellTiter-Glo ATP luminescence, 48 h. 360,000 compounds, 1.6% hits;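 further: NT is the 2HG producing partner of a matched IDH1 knockdown line; potency means the concentration at half of the fitted maximal effect; 0% = DMSO-treated cells and -100% = media-only wells without cells; nearly all actives have a fitted effect of over 55% in size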
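750 cells/well, RPMI + 5% FBS; 2 h settle, compound pin-transfer, 48 h at 37 degrees C. CellTiter-Glo 10 min RT, luminescence. Normalized to DMSO and media-only wells.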
IL-1B inflam inh: inhibitors of inflammasome signaling (IL-1 beta secretion) | THP-1 LPS/ATP IL-1B secretion, AlphaLISA, 16 h; active compounds read low | activity change, % at 57.5 µM | 360,000 compounds, 4.7% hits | AID 743279; in the data active means activity change below about -50%; inconclusive means mostly about -30% to -49%
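Secreted IL-1B measured by AlphaLISA bead assay after 16 h compound exposure of THP-1 cells; compounds (final up to 57.5 uM) added 1 h before LPS (250 ng/mL) and ATP (1.25 mM) stimulation; lower signal means less secretion.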
KB-V1 cytotox: KB-V1 MDR subline cytotoxicity; KB-V1 MDR cells viability, CellTiter-Glo, 72 h; Potency, µM (titrated, usually from 46.1 µM), usual class: cytotoxic; 400,000 compounds, 3.4% hits; AID 1347076; further: potency means the concentration at half of the fitted maximal effect; nearly all actives have a fitted effect of over 60% in size
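In this primary screen, KB-V1 cells overexpressing P-gp are incubated with library compounds (lowest to highest concentration) for 72 h at 37 degrees C before a luminescent ATP viability read.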
* hit, by the source's call; i = inactive; ? = inconclusive; nt = not tested or not shown. This is a sample that favours compounds with a hit; in the whole collection about 8.8% have one here. Unless noted, the call rests on the fitted dose curve; in most records, active means well fitted curve in the direction sought with a large enough effect; inconclusive means small, poorly fitted or top-dose-only effect, or another doubt; inactive means no such curve, though single readings can be large; an effect the other way counts as inactive or inconclusive. Unless noted, on the % scale 0 is the no-effect control and ±100 the full control effect.

SMILES	HT1080 IDH1KD tx	KB-3-1 cytotox	HT1080NT lethal	IL-1B inflam inh	KB-V1 cytotox
CC(C)OP(=O)(Nc1cccc2ccccc12)OC(C)C	4%	i	-4%	11	i
O=C(NCCc1cccnc1)c1cc(COc2ccc(F)cc2F)on1	?	i	?	-3	i
O=C(c1cccc(C(=O)N2CCN(c3ccccc3F)CC2)c1)N1CCN(c2ccccc2F)CC1	-21%	i	-9%	-8	i
O=C(COC(=O)c1cc(S(=O)(=O)N2CCOCC2)c(Cl)cc1Cl)NCc1ccco1	-8%	i	-12%	-80*	i
CCC(=O)N1CCc2cc(Br)cc(S(=O)(=O)N3CCCC(C(=O)Nc4cccc(Cl)c4C)C3)c21 (stereo not given)	nt	i	nt	nt	i
S=C(NCCc1ccccc1)Nc1ccc(Br)cc1	-4%	?	7%	-70*	18µM*
COCCNc1nc(N)c([N+](=O)[O-])c(Nc2ccc(F)cc2)n1	15µM*	i	?	29	i
CCOc1ccccc1NC(=O)CSc1nnc(CNC(=O)c2cccs2)o1	16%	i	26%	-1	i
CCc1ccccc1NC(=O)C1CCN(S(=O)(=O)c2ccc3[nH]c(=O)ccc3c2)CC1	nt	i	nt	nt	i
COc1ccc(NC(=O)N2CCC(c3nc(-c4cccs4)no3)CC2)cc1	1%	i	8%	0	6.5µM*
Cc1c(C(=O)NCCSCc2cccc(C(F)(F)F)c2)cnn1-c1ccc(Cl)cc1	?	i	-15%	-57*	i
O=C(C1CCCN(Cc2nc(-c3ccc(Cl)cc3)no2)C1)N1CCOCC1 (stereo not given)	-19%	?	?	-83*	i
Cc1ccc(SCc2nc3ccccc3n2CC(=O)Nc2ccc(Cl)cc2)cc1	?	i	?	-2	i
O=C(COC(=O)CC1c2ccccc2CCN1S(=O)(=O)c1ccc(F)cc1)Nc1ccccc1 (stereo not given)	-2%	i	-3%	7	i
O=C1c2ccccc2C(=O)c2c1cccc2N1CCOCC1	4%	i	2%	-81*	i
Cc1ccc(NC(=O)Cn2c(=O)n(Cc3nc(-c4ccccc4)no3)c(=O)c3cc4c(cc32)OCO4)cc1F	nt	i	nt	nt	i
CCc1nc2ccc(C(=O)Nc3cccc(OC)c3)cn2c1N(CC)CCOC	14%	?	-8%	-17	?
COc1ccc(NC(=O)CSc2ncccc2C(=O)O)cc1OC	nt	i	nt	nt	?
CC(C)c1ccc(C(C)NCCS(=O)(=O)c2ccc(Br)cc2)cc1 (stereo not given)	?	i	?	-99*	i
CCn1c(=N)n(CC(=O)OC)c2ccccc21	15%	i	9%	25	i
O=[N+]([O-])c1ccc(N2CCN(C(=S)NC3CCCCC3)CC2)cc1	-21%	?	-12%	-78*	i
COc1ccccc1Cc1c(-c2ccc(OC)c(OC)c2)nc2ccc(Br)cn12	18µM*	?	?	-8	i
COc1ccc(NC(=O)CN(C)CC(=O)NC2CCCCC2C)cc1 (stereo not given)	2%	i	4%	23	18µM*
COC(=O)c1cc(S(=O)(=O)NCc2ccccc2)c[nH]1	6%	i	0%	-5	i
CS(=O)(=O)Nc1ccc2c(c1)[C@H]1C[C@H](CC(=O)NCc3cccc(F)c3)O[C@@H](CO)[C@H]1O2	0%	i	-11%	-14	i
Cc1ccc2cccc(OCC(=O)Nc3cccc(S(=O)(=O)N4CCCC4)c3)c2n1	-23%	nt	-26%	-71*	nt
CCc1ccc(-c2cc(C(=O)N/N=C/c3c[nH]c4ccccc34)[nH]n2)cc1	3.7µM*	?	5.2µM*	-53*	?
